Assay outcomes (PubChem BioAssay)
Shown are actives, neighbours in structure and some others; about 1.1% of the full set was active somewhere.
HTT aggregate – reduces HttQ103-GFP aggregates in PC12 cells. 1.1% of 220,000 active. PC12 HttQ103-GFP aggregates, Acumen cytometry, 40 h. Potency, µM (series often up to 46.1 µM), inactives show top-dose activity change, negative = inhibition, actives largely listed as inhibitors. AID 1688; further: potency means the concentration at half of the fitted maximal effect; on the % scale 0 is the no-effect control and ±100 the full control effect; nearly all actives have a fitted effect of over 60% in size
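PC12/HTTQ103-GFP, ecdysone-inducible; teb 100 nM; cpd qHTS titration; GFP aggregates read on laser cytometer, Ex 488/Em 500-530 nm.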
NPSR antagonist – neuropeptide S receptor (human) antagonism, cAMP; Q6W5P4; CHO-NPSR cells, cAMP TR-FRET, antagonist mode; Potency, µM (series often up to 38.3 µM), for inactives: at the top dose activity change, negative = inhibition, most hits filed as inhibitors; 1% of 220,000 active; further: potency means the concentration at half of the fitted maximal effect; on the % scale 0 is the no-effect control and ±100 the full control effect; nearly all actives have a fitted effect of over 50% in size
Target sequence (Q6W5P4 whole entry, looked up): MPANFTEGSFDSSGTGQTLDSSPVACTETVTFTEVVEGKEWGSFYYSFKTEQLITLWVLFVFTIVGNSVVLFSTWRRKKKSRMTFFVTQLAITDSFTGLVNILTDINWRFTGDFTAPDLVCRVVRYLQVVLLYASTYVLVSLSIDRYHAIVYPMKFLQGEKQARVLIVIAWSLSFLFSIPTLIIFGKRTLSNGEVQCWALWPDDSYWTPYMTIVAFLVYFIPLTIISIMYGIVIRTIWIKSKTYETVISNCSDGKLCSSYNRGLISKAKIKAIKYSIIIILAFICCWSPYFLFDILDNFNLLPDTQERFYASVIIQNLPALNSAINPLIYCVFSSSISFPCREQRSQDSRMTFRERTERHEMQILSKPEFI
CBFb RUNX1 block – inhibitors of human CBF-beta and RUNX1 interaction | Q01196+Q13951 | AlphaScreen CBFb-His/RUNX1-biotin binding, biochemical | Potency, µM (series often up to 59.8 µM), for the others: top-dose activity, negative = inhibition, most hits filed as inhibitors | 230,000 tested, under 10 active | AID 1477; further: % of control where 0% means no effect
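CBFb-His/RUNX1-biotin, 30 nM each, preincubated 20 min RT; compound 15 min RT; Ni + streptavidin beads 50 ng each, 90 min RT; AlphaScreen read.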
HTT cytoprotect – Huntington cell model cytoprotection by ATP luminescence | Potency, µM (highest dose often 56.4 µM), without a hit: cytoprotection (ATP increase), hits mostly activators | AID 1471 | 0.14% of 230,000 active | PC12 HTT-Q103 induced, cytoprotection, ATP luminescence, 40 h; further: potency means the concentration at half of the fitted maximal effect; % of control where 0% means no effect; nearly all actives have a fitted effect of over 45% in size
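Compounds added alongside 100 nM tebufenozide, which induces toxic Q103 huntingtin exon 1-GFP in stable PC12 cells; surviving cells quantified by luminescent ATP measurement. Medium: phenol red-free DMEM, 5% equine and 5% calf serum.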
MBNL1-CUG inh – inhibitors of human MBNL1 binding to CUG repeat RNA | Q9NR56 | TR-FRET MBNL1-His/biotin-(CUG)12 binding, 665/545 ratio | Potency, µM (doses to about 57.5 µM), without a hit: at the highest dose activity change, negative = inhibition, hits mostly inhibitors | 0.036% of 280,000 active | AID 2675; active means well fitted inhibition curve with a large enough effect in the signal ratio, with a control signal flat, not every such curve was filed as active; inconclusive means small, poorly fitted or top-dose-only effect, or effect the other way, or a change in a side signal; inactive means no such curve, though single readings can be large or run the other way; the % refers to the signal ratio; further: potency means the concentration at half of the fitted maximal effect; on the % scale 0 is the no-effect control and ±100 the full control effect
Target sequence (Q9NR56 whole entry, looked up): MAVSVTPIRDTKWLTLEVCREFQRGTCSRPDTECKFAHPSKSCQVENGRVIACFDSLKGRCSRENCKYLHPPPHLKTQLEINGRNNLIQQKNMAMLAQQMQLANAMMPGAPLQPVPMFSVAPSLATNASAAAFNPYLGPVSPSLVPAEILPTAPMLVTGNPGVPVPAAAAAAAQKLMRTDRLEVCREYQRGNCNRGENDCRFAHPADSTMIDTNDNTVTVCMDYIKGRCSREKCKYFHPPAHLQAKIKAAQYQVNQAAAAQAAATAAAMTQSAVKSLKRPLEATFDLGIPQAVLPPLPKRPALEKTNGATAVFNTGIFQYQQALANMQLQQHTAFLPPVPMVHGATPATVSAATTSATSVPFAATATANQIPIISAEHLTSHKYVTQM
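Compound titration spanned 92 nM–58 uM against the MBNL1-His/biotin-(CUG)12 complex. After 60 min at room temperature with 5 nM streptavidin-XL665 and 0.055 ng/ul terbium anti-His, ratiometric 665/545 nm emission (Ex 340 nm) normalized to controls.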
Lamin A splicing – LMNA splicing modulation | HeLa LMNA splicing GFP/RFP minigene ratio, 48 h | AID 1487 | 0.01% of 200,000 active | Potency, µM (titrated, usually from 46.1 µM), inactives show top-dose ratio change, negative = inhibition, hits mostly inhibitors; active means well fitted inhibition curve with a large enough effect in the signal ratio, with a control signal flat, not every such curve was filed as active; inconclusive means small, poorly fitted or top-dose-only effect, or effect the other way, or a change in a side signal; the % refers to the signal ratio; further: potency means the concentration at half of the fitted maximal effect; on the % scale 0 is the no-effect control and ±100 the full control effect
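Read-out is the ratio of GFP to DsRed2 object intensity, acquired by 488 nm laser-scanning cytometry on HeLa lamin A-EGFP minigene reporter cells. Compound incubation 48 hrs at 37 °C in Opti-MEM with 2% FBS; DMSO 0.5% final.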
Numbers without * were called inactive; [ ] = dose if it differs, or a comment. Unless noted, the call rests on the fitted dose curve; in most records, active means well fitted curve in the direction sought with a large enough effect; inconclusive means small, poorly fitted or top-dose-only effect, or another doubt; inactive means no such curve, though single readings can be large; an effect the other way counts as inactive or inconclusive.

For CC[C@H](C)[C@H](NC(=O)[C@H](CO)NC(=O)[C@H](C)NC(=O)[C@H](C)NC(=O)[C@H](CCC(N)=O)NC(=O)[C@H](CCCCN)NC(=O)[C@H](CCCN=C(N)N)NC(=O)[C@@H](N)CS)C(=O)N[C@@H](CCCCN)C(=O)N[C@H](C(=O)N[C@@H](C)C(=O)N[C@H](C(=O)N[C@@H](CO)C(=O)O)C(C)C)C(C)C the results were CBFb RUNX1 block -4%.
For CNc1sc(C(=O)c2cccs2)c(N)c1-c1nc2ccccc2s1 the results were HTT aggregate -7%, NPSR antagonist 3.2µM*, CBFb RUNX1 block -4%, HTT cytoprotect 5%[10 µM], MBNL1-CUG inh inconclusive and Lamin A splicing inconclusive.
CC1(C)C(C(=O)O)N2C(=O)CC2S1(=O)=O (configuration not stated) was read as CBFb RUNX1 block 16% and HTT cytoprotect inconclusive.
Screening O=C(CCCCCn1c(=S)[nH]c2ccc(N3CCOCC3)cc2c1=O)NCc1ccc(Cl)cc1 returned HTT aggregate 14%[9.22 µM], NPSR antagonist 10µM*, CBFb RUNX1 block 17%, HTT cytoprotect 7%[10 µM], MBNL1-CUG inh 20% and Lamin A splicing -5%[46 µM].
For O=C(CCc1nc(-c2ccccc2F)no1)Nc1ccc(Oc2ccccc2)cc1 the results were HTT aggregate 4µM*, NPSR antagonist 0%[46.1 µM], CBFb RUNX1 block 4%, HTT cytoprotect -89%, MBNL1-CUG inh -11% and Lamin A splicing inconclusive.
For Brc1ccccc1OCCCCn1cnc2ccccc21 the results were HTT aggregate inconclusive, NPSR antagonist -18%, CBFb RUNX1 block -4%, HTT cytoprotect 2%[10 µM], MBNL1-CUG inh -2% and Lamin A splicing 6%[46 µM].
Screening N#Cc1c(NC(=O)C2CC(c3ccccc3Cl)=NO2)sc2c1CCC2 (configuration not stated) returned HTT aggregate 25%, NPSR antagonist -10%[46.1 µM], CBFb RUNX1 block 0%, HTT cytoprotect 3%, MBNL1-CUG inh 4% and Lamin A splicing 7%.
For O=C(COC(=O)CCSc1ccc(Cl)cc1)Nc1ccc(F)cc1 the results were HTT aggregate -4%, NPSR antagonist 17%, CBFb RUNX1 block -6%, HTT cytoprotect 0%[10 µM], MBNL1-CUG inh -12% and Lamin A splicing -14%.
Screening Cc1ccc(S(=O)(=O)Nc2cccc3ncccc23)s1 returned HTT aggregate inconclusive, NPSR antagonist 2µM*, CBFb RUNX1 block -1%, HTT cytoprotect 3%, MBNL1-CUG inh 16% and Lamin A splicing inconclusive.
Screening COc1ccc(C2/C=C\CN(C(=O)Nc3ccccc3-c3ccccc3)CC(=O)N2Cc2ccc(F)cc2)cc1 (configuration not stated) returned HTT aggregate -19%[9.22 µM], NPSR antagonist 10µM*, CBFb RUNX1 block 1%, HTT cytoprotect -14%[10 µM] and MBNL1-CUG inh -3%.
For O=C(O)CCn1cnc2c(=S)nc[nH]c21 the results were HTT cytoprotect 11%[10 µM].
O=C(CCl)Nc1cc(SCC(O)CO)cc([N+](=O)[O-])c1 (configuration not stated) was read as HTT aggregate 2.8µM*, NPSR antagonist 6%, CBFb RUNX1 block -2%, HTT cytoprotect -78%[10 µM] and MBNL1-CUG inh inconclusive.
For O=C(O)CCCNc1cc(N2CCC3(CC2)OCCO3)c2noc3c2c1C(=O)c1ccccc1-3 the results were HTT aggregate -4%, NPSR antagonist 10µM*, HTT cytoprotect -41%, MBNL1-CUG inh inconclusive and Lamin A splicing 8%.
`COc1cc(NC(=O)c2c(F)c(F)c(F)c(F)c2F)c(OC)cc1Cl` gave HTT aggregate 20%, NPSR antagonist inconclusive, CBFb RUNX1 block 19%, HTT cytoprotect 7%[0.074 µM], MBNL1-CUG inh 3% and Lamin A splicing inconclusive.
COc1ccc(OC)c(CNC(=O)c2ccccc2NC(=O)c2nsc3ccccc23)c1 was read as Lamin A splicing 3%[46 µM].
Cc1ccc(-c2ccc(/C=N/NC(N)=S)o2)cc1 was read as HTT aggregate 15%[9.22 µM], NPSR antagonist 6.3µM*, CBFb RUNX1 block -7%, HTT cytoprotect 29%[10 µM] and MBNL1-CUG inh inconclusive.
`O=C(NC1CCCCC1)C(c1ccc2ncccc2c1)N(Cc1ccc(F)cc1)C(=O)c1ccc2c(c1)OCCO2` (configuration not stated) gave HTT aggregate -21%, NPSR antagonist 13µM*, CBFb RUNX1 block -5%, HTT cytoprotect -17%, MBNL1-CUG inh -14% and Lamin A splicing 12%.
CCN1CCN(Cc2ccc(NC(=O)c3ccc(C)c(NC(=O)c4nccn4C)c3)cc2C(F)(F)F)CC1 was read as HTT aggregate -16%[9.22 µM], NPSR antagonist -11%, CBFb RUNX1 block 12%, HTT cytoprotect -12%[10 µM] and MBNL1-CUG inh -6%.
O=C(O)c1c(Sc2ccccc2)c2cc(Cl)ccc2n1Cc1ccc(Cl)cc1 was read as CBFb RUNX1 block -14% and HTT cytoprotect -38%.
Screening CCOC(=O)C1=C(C)N(C)C(=S)NC1c1ccc(Cl)cc1 (configuration not stated) returned HTT aggregate 20µM*, NPSR antagonist -15%, CBFb RUNX1 block -15%, MBNL1-CUG inh -6% and Lamin A splicing inconclusive.
N#C[C@H](C(=O)O)C(c1c(Cl)cccc1Cl)[C@H](C#N)C(=O)O was read as HTT cytoprotect 11%[10 µM].
Cc1c(-c2ccccc2)oc2c(C(=O)N3CCN(c4ccc([N+](=O)[O-])cc4)CC3)cccc2c1=O was read as HTT aggregate 4µM*, NPSR antagonist inconclusive, CBFb RUNX1 block -4%, HTT cytoprotect -25%[10 µM], MBNL1-CUG inh 54% and Lamin A splicing -11%.
For CC(=O)C1=C(C)NC(SCC(=O)c2ccc(Cl)c(Cl)c2)=C(C#N)C1c1ccco1 (configuration not stated) the results were HTT aggregate 13%, NPSR antagonist 10µM*, CBFb RUNX1 block -8%, HTT cytoprotect 5%, MBNL1-CUG inh inconclusive and Lamin A splicing -3%.
`COC(=O)N/N=C(\C)c1ccc(OC(F)F)cc1` gave HTT aggregate 8%, NPSR antagonist 21%, CBFb RUNX1 block 2%, HTT cytoprotect -30%, MBNL1-CUG inh 4% and Lamin A splicing -2%[46 µM].
`Cc1ccc(NC(=O)CN2CCSc3ccc(S(=O)(=O)N4CCCC4)cc32)cc1C` gave Lamin A splicing -2%[46 µM].
COC(=O)C1=C(C(=O)OC)[C@@H]2N(C)c3ccc(OC)cc3[C@@]23C[C@@H](C(=O)OC)N(S(=O)(=O)c2ccc(C(F)(F)F)cc2)C3=N1 was read as CBFb RUNX1 block -17%[13.1 µM], HTT cytoprotect 13%[10 µM] and Lamin A splicing inconclusive.
COc1ccccc1N1CCN(C(=O)CN(c2ccccc2OC)S(=O)(=O)c2ccccc2)CC1 was read as HTT aggregate 5µM*, NPSR antagonist -28%[46.1 µM], CBFb RUNX1 block -4%, HTT cytoprotect -8%, MBNL1-CUG inh 1% and Lamin A splicing -1%.
For O=c1nc(N/N=C/c2ccccn2)cn[nH]1 the results were HTT aggregate 8.9µM*, NPSR antagonist -32%, CBFb RUNX1 block inconclusive, HTT cytoprotect -152%, MBNL1-CUG inh inconclusive and Lamin A splicing inconclusive.
Cn1c(=O)n(C)c2cc([N+](=O)[O-])c(N3CCN(S(=O)(=O)c4ccc(C(C)(C)C)cc4)CC3)cc21 was read as HTT aggregate 13µM*, NPSR antagonist 17%[46.1 µM], CBFb RUNX1 block -1%, HTT cytoprotect 16%[10 µM], MBNL1-CUG inh 3% and Lamin A splicing 1%.
